TDP1 cell noCPT: qHTS for Inhibitors of human tyrosyl-DNA phosphodiesterase 1 (TDP1): qHTS in cells in absence of CPT; DT40 Tdp1-/- hTDP1 cells, no CPT, ATP luminescence, 48 h; Potency, µM (doses to about 46.2 µM), for the others: at the top dose activity change, negative = growth inhibition, usual class: inhibitors; 15% of 420,000 active; AID 686978, 2013; note: potency is the fitted concentration of half-maximal effect; nearly all actives have a fitted effect of over 55% in size
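Growth of hTDP1-complemented DT40 Tdp1-knockout cells is measured by ATP luminescence after at least 48 hr compound exposure at 37 °C, with DMSO substituting for the 20 nM CPT used in the parallel screen.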
ELG1 repair inh: ELG1-dependent DNA repair inhibition; HEK293T ELG1-luciferase reporter, luminescence, 16 h; DNA damage induced by 5-fluorouridine; 2.3% of 330,000 active; Potency, µM (doses to about 46.1 µM), for inactives: at the highest dose activity change, negative = inhibition, hits mostly inhibitors; AID 504467; note: potency is the fitted concentration of half-maximal effect; nearly all actives have a fitted effect of over 55% in size
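Step one: seed 2,000 cells per well. Step two: pin-transfer compound or DMSO alongside 5-fluorouridine. Step three: incubate 16 hr, 37 °C, 5% CO2. Step four: add ONE-Glo, wait 30 min, read luminescence.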
Gal4-VP16 FLuc: inhibits Gal4-VP16 luciferase reporter, ROR gamma counter-screen; Drosophila S2 Gal4-VP16 UAS-luciferase, luminescence, 20 h; Potency, µM (doses to about 53.6 µM), without a hit: top-dose activity, negative = inhibition, hits mostly inhibitors; 3.5% of 310,000 active; AID 2546;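 note: Gal4-VP16 expression switched on by copper sulfate through the metallothionein promoter; potency is the fitted concentration of half-maximal effect; nearly all actives have a fitted effect of over 50% in size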
DT40 TDP1 CPT: growth inhibition of DT40 Tdp1-/-;hTDP1 cells with camptothecin (screen for TDP1 inhibitors) | AID 686979 | Potency, µM (series often up to 46.2 µM), for the others: top-dose activity change, negative = growth inhibition, most hits filed as inhibitors | chicken DT40 Tdp1-/-;hTDP1 cells + 20 nM CPT, ATP luminescence, 48 h | 12% of 420,000 active; note: potency is the fitted concentration of half-maximal effect; nearly all actives have a fitted effect of over 55% in size
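Chicken DT40 Tdp1-/- cells stably complemented with human TDP1 were seeded at 400 cells/well in medium containing 20 nM camptothecin, exposed to pin-transferred compounds, and grown at 37 °C for at least 48 hr. Viability was read as ATP luminescence.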
IL-1B inflam inh: blocks inflammasome-driven IL-1 beta release | THP-1 LPS/ATP IL-1B secretion, AlphaLISA, 16 h; active compounds read low | 4.7% of 360,000 active | activity change, % at 57.5 µM; in the data active = activity change below about -50%; inconclusive = mostly about -30% to -49%
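THP-1 cells pretreated 1 hr with compounds (up to 57.5 uM final), then stimulated with LPS (250 ng/mL final) plus ATP (1.25 mM final); secreted IL-1B measured by AlphaLISA after 16 hr, decreased signal indicating inhibition.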
RORg inh: ROR gamma (mouse) transcription inhibition; Potency, µM (doses to about 53.6 µM), for inactives: at the top dose activity change, negative = inhibition, hits mostly inhibitors; AID 2551; Drosophila S2 Gal4-RORgamma UAS-luciferase reporter, 20 h; P51450; 5.4% of 310,000 active; note: potency is the fitted concentration of half-maximal effect; nearly all actives have a fitted effect of over 60% in size
Target sequence (P51450 whole entry, looked up, the tested form may be a part): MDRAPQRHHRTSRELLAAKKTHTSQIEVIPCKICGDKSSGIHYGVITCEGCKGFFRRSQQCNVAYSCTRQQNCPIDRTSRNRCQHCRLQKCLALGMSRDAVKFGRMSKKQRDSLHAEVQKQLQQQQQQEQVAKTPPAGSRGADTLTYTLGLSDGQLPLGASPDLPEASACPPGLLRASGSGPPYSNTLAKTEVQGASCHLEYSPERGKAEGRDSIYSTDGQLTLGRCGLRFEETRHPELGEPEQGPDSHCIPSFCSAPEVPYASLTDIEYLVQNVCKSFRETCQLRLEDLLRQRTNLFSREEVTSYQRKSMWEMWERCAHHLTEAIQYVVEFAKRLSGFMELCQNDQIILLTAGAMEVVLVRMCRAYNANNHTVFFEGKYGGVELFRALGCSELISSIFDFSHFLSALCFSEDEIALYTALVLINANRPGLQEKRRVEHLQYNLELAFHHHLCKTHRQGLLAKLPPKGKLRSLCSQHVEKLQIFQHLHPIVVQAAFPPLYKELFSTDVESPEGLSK
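Stable Schneider cell line, Gal4 DNA-binding domain fused to ROR gamma, UAS-luciferase. Cmpd 1 hr RT → CuSO4 700 uM final → 20 hr RT → luciferase reagent 10 min → luminescence.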
Active calls of the source: *; u = inconclusive; x = no result given; [ ] = remark or other dose. Rows were chosen to be rich in hits. Some 21% of all compounds tested hit in one or more screens of this group. Unless noted, calls come from the whole dose curve; as a rule, active = well fitted curve in the direction sought with a large enough effect; inconclusive = small, poorly fitted or top-dose-only effect, or another doubt; inactive = no such curve, though single readings can be large; an effect the other way counts as inactive or inconclusive. % is set by controls: 0 for no effect and ±100 for the full control effect.

SMILES	TDP1 cell noCPT	ELG1 repair inh	Gal4-VP16 FLuc	DT40 TDP1 CPT	IL-1B inflam inh	RORg inh
Cc1[nH]c2ccccc2c1C1(O)C(=O)N(Cc2ccc(Cl)cc2)c2ccccc21 (stereo not drawn)	5.17µM*	x	x	5.8µM*	x	x
CCC(=O)N1CCCc2cc(S(=O)(=O)N3CCN(c4ccccn4)CC3)ccc21	20.6µM*	-24.1%	6.1%	u	-15.6	32.9%
CCN(C(=O)Cn1c(=O)oc2ccccc21)c1cccc(C)c1	u	-3.5%	-25.7%	4.1%	-9.5	-16.0%
COc1ccc(OC)c(CCNC(=O)C2CCN(c3nnc(-n4cccc4)s3)CC2)c1	u	u	6.4%	u	-19.4	26.0%
CCC(=O)N1N=C(c2ccc(NS(=O)(=O)CC)cc2)CC1c1ccc(C)cc1 (stereo not drawn)	u	u	2.4%	u	3.7	6.1%
CC1(C)CC(=O)c2cc(C(=O)Nc3ccccc3)c(=O)[nH]c2C1	u	x	x	-23.6%	x	x
CCOc1ccc(-n2ccc(=O)c(C(=O)Nc3ccc(S(=O)(=O)Nc4ncccn4)cc3)n2)cc1	7.5%	-4.2%	-0.4%	u	-24.4	-4.3%
COC(=O)c1ccc(CSC2=NC[C@@H]3[C@@H]4C(=O)N(Cc5ccccc5)C(=O)[C@@H]4[C@](C)(C(=O)OC)N23)cc1	16.4µM*	-0.4%	x	u	17.8	x
CC(=O)c1cccc(-c2ccnc3c2CC(C(=O)Nc2ccccc2)O3)c1 (stereo not drawn)	u	x	x	16.4µM*	-4.7	x
COc1ccc(-c2ccc3[nH]c4c(c3c2)CCN2C[C@@H]([C@H](C)O)[C@@H](N(C)C(=O)Nc3cc(Cl)cc(Cl)c3)C[C@@H]42)cc1	4.61µM*	x	x	9.2µM*	0.0	x
CCNC(=O)C1CCN(Cc2cc3ccccc3n2Cc2ccc(C)cc2)CC1	20.6µM*	x	x	23.1µM*	x	x
COc1cc(OC)cc(C(=O)NC(=S)NNC(=O)c2cnccn2)c1	5.17µM*	-4.1%	u	5.8µM*	37.4	u
CCN1C(=O)/C(=C/c2nc3ccccc3c(=O)n2-c2ccc(C)cc2)c2ccccc21	18.4µM*	u	-21.7%	23.1µM*	x	u
Cc1ccc(C(=O)OCC(=O)NCc2ccc(Cl)cc2Cl)o1	-20.7%	11.1%	x	u	7.0	x
Cc1ccc(NC(=O)C2C3CCC(O3)C2C(=O)O)c(Br)c1 (stereo not drawn)	8.7%	u	x	7.4%	35.7	x
Cc1cccn2c(=O)c3cc(C(=O)NC(C)(C)C)n(C)c3nc12	18.4µM*	x	x	u	x	x
O=C(CSCc1cnn(-c2ccccc2)c1-n1cccc1)NCC1CCCO1 (stereo not drawn)	u	-9.3%	21.7%	u	-5.2	7.2%
NC(=O)c1ccc(NS(=O)(=O)c2ccc(S(=O)(=O)N3CCCC3)cc2)cc1	-8.1%	x	x	10.3%	13.5	x
CCN(CC)C(=O)c1[nH]cnc1C(=O)Nc1ccccc1	5.7%	8.5%	x	-0.8%	9.6	x
OCc1cccc(Cl)c1Cl	x	x	-3.0%	x	x	2.4%
Cc1cc(F)ccc1S(=O)(=O)N1CCCOC1CNC(=O)C(=O)NCCc1c[nH]c2ccccc12 (stereo not drawn)	u	18.4µM*	-17.4%	16.4µM*	u	32.5%
COc1ccc(-c2nn(-c3ccccc3)cc2C(=O)N2CCN(C(=O)c3ccco3)CC2)cc1	-13.4%	u	x	-12.1%	-25.4	x
COc1cccc(CNC(=O)[C@H](CCSC)NC(=O)N2CCn3c2nc2ccccc23)c1	0.3%	18.3µM*	-7.3%	u	-2.4	7.3%
CC(C)c1ccc(CNc2ccc3c(c2)ncn3C)cc1	u	u	u	23.1µM*	0.0	-24.1%
